This experiment has as its system Falciformispora senegalensis CBS197.79. As to the kind of experiment: growth relative to untreated control; higher = less inhibition, active = 20 or less. A digest of the protocol: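 Viability readout used either MTS (2 h, 490 nm) or resazurin (600 nm). Before this, hyphal fragments of M. mycetomatis MM55 or F. senegalensis CBS197.79 in colourless RPMI 1640 with L-glutamine and MOPS (68–72% transmission at 660 nm) had been exposed in 96-well plates to compound at 100 or 25 µM for 7 days at 37 °C. Growth denotes metabolic activity relative to the untreated growth control, with a medium-plus-dye blank subtracted from both.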

Unmarked numbers belong to inactive results.

Turning to `CCN(CC)c1nc(C)cc(OP(=S)(OC)OC)n1`, the growth is 96% (25 µM) and 95.6% (100 µM).

Take `CCN(Cc1ccc(Cl)nc1)/C(=C/[N+](=O)[O-])NC`: the growth (25 µM) is 95.3% and the growth (100 µM) is 89.6%.

For `CCc1nn(C)c(C(=O)NCc2ccc(Oc3ccc(C)cc3)cc2)c1Cl`, the growth is 98.1% (25 µM) and 79.9% (100 µM).

For the compound `COc1ccc(CCN2CCC(Nc3nc4ccccc4n3Cc3ccc(F)cc3)CC2)cc1`, the growth (25 µM) is 12.9% (active) and the growth (100 µM) is 15% (active).

For `CN/C(=N\[N+](=O)[O-])NCc1cnc(Cl)s1`, the growth by setting is: (25 µM) 90.6%; (100 µM) 85.7%.

Take `COP(=S)(OC)Oc1ccc(Sc2ccc(OP(=S)(OC)OC)cc2)cc1`: the growth by setting is: (25 µM) 93.4%; (100 µM) 92.8%.

For `CC[C@@H](C(=O)[C@@H](C)[C@@H](O)[C@H](C)[C@@H]1O[C@@H]([C@@H](CC)C(=O)O)CC[C@@H]1C)[C@H]1O[C@]2(C=C[C@@H](O)[C@]3(CC[C@@](C)([C@H]4CC[C@](O)(CC)[C@H](C)O4)O3)O2)[C@H](C)C[C@@H]1C`, the growth (25 µM) was 102% and the growth (100 µM) is 102%.

Take `CN1C(=O)C(C(=O)Nc2ccc(Cl)c(Cl)c2)C(=O)N(C)C1=O`: the growth was 83.2% (25 µM) and 84.5% (100 µM).

On to `O=[N+]([O-])/C=C1\NCCCS1`, for which the growth is 86.4% (25 µM) and 93.8% (100 µM).

Consider `CN1C2CCC1CC(C#N)C2` (configuration not stated), for which the growth is 92.1% (25 µM) and 85.8% (100 µM).

For the compound `CNC(=O)O/N=C(/C)SC`, the growth was 86.2% (25 µM) and 89.3% (100 µM).

Regarding `CNCCn1c(Nc2cc(Cl)cc(C(F)(F)F)c2)nc2cnc(NC3CC(F)(F)C3)cc21`, the growth by setting is: (25 µM) 69%; (100 µM) 26.2%.

Take `COP(=S)(OC)Oc1nc(Cl)c(Cl)cc1Cl`: the growth by setting is: (25 µM) 91.7%; (100 µM) 93.4%.

On to `CN(C)CCn1c(Nc2cc(Cl)cc(C(F)(F)F)c2)nc2cnc(NC3CCCC3)cc21`, for which the growth reads like this: (25 µM) 94.1%; (100 µM) 105%.

Consider `CC(C)(C)Nc1cc2c(cn1)nc(Nc1cc(Cl)cc(C(F)(F)F)c1)n2C1CCNC1` (configuration not stated), for which the growth reads like this: (25 µM) 15.1% (active); (100 µM) 14.1% (active).

Regarding `CCOP(=S)(OCC)Oc1cc(C)nc(C(C)C)n1`, the growth is, setting by setting: (25 µM) 97.9%; (100 µM) 88.9%.

Take `C[C@@H]1C[C@@H]([C@H](O)CC2CC(=O)NC(=O)C2)C(=O)[C@@H](C)C1`: the growth is 101% (25 µM) and 101% (100 µM).

Consider `O=C(NC(=O)c1c(F)cccc1F)Nc1ccc(Cl)cc1`, for which the growth reads like this: (25 µM) 92.8%; (100 µM) 84.5%.

In the case of `CN1COCN(Cc2cnc(Cl)s2)/C1=N/[N+](=O)[O-]`, the growth reads like this: (25 µM) 93%; (100 µM) 86.8%.

For the compound `Cc1sc2c(c1C)C(c1ccc(Cl)cc1)=N[C@@H](CC(=O)OC(C)(C)C)c1nnc(C)n1-2`, the growth by setting is: (25 µM) 101%; (100 µM) 97.4%.

For the compound `CCOc1ccc(C(C)(C)COCc2cccc(Oc3ccccc3)c2)cc1`, the growth is, setting by setting: (25 µM) 79.4%; (100 µM) 39.3%.

For the compound `FC(F)(F)c1cc(Cl)cc(Nc2nc3cnc(OC4CCC4)cc3n2[C@@H]2CCNC2)c1`, the growth (25 µM) is 99.8% and the growth (100 µM) was 108%.

On to `O=[N+]([O-])/N=C1\NCCN1Cc1ccc(Cl)nc1`, for which the growth (25 µM) is 90.2% and the growth (100 µM) was 86.5%.

As to `N#Cc1nn(-c2c(Cl)cc(C(F)(F)F)cc2Cl)c(NCc2ccccn2)c1SC(F)F`, the growth by setting is: (25 µM) 85.6%; (100 µM) 101%.

Turning to `O=C(NC(=O)c1ccccc1Cl)Nc1ccc(OC(F)(F)F)cc1`, the growth reads like this: (25 µM) 84.1%; (100 µM) 76.1%.

In the case of `CC(C)Nc1cc2c(cn1)nc(Nc1cc(Cl)cc(C(F)(F)F)c1)n2C1CCNC1` (configuration not stated), the growth was 66.7% (25 µM) and 28.6% (100 µM).

For the compound `C=C(C)[C@H]1Cc2c(ccc3c2O[C@@H]2COc4cc(OC)c(OC)cc4[C@@H]2C3=O)O1`, the growth (25 µM) is 90.6% and the growth (100 µM) was 102%.

For `CC(C)=CC1C(C(=O)OCN2C(=O)C3=C(CCCC3)C2=O)C1(C)C` (configuration not stated), the growth reads like this: (25 µM) 93.7%; (100 µM) 100%.

Take `CC1(C)CNC(=NN=C(C=Cc2ccc(C(F)(F)F)cc2)C=Cc2ccc(C(F)(F)F)cc2)NC1`: the growth (25 µM) is 88.7% and the growth (100 µM) is 107%.

Take `CC1(Nc2ncc3nc(Nc4cc(Cl)cc(C(F)(F)F)c4)n(C4CCNC4)c3n2)CC1` (configuration not stated): the growth is 83.5% (25 µM) and 52.1% (100 µM).

Take `Clc1cc(Cl)cc(Nc2nc3cnc(NC4CCCC4)cc3n2C2CCNC2)c1` (configuration not stated): the growth is 52.2% (25 µM) and 77.4% (100 µM).
